Screening data: PubChem, National Center for Advancing Translational Sciences (NCATS)
An excerpt weighted towards active compounds, which were near 2.8% of everything screened.
Pol beta inh = inhibitors of human DNA polymerase beta | P06746 | 340,000 tested, 1.3% active | Potency, µM (top dose mostly 114 µM), inactives show at the highest dose activity change, negative = inhibition, most hits filed as inhibitors | Pol beta primer extension/strand displacement, fluorescence kinetic; note: potency is the fitted concentration of half-maximal effect; % is set by controls: 0 for no effect and ±100 for the full control effect
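Values derive from four-parameter Hill fits of normalized kinetic data: reads at 0 and 10 min following addition of 50 nM substrate to 10 nM Pol beta preincubated 15 min with compound.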
POLK inh = DNA polymerase kappa (human) inhibition. Q9UBT6. purified Pol kappa, fluorescent DNA synthesis assay, 10 min. Potency, µM (doses to about 107 µM), for the others: top-dose activity, negative = inhibition, usual class: inhibitors. 400,000 tested, 0.53% active. AID 588579; note: potency is the fitted concentration of half-maximal effect; % is set by controls: 0 for no effect and ±100 for the full control effect
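10 nM Pol kappa preincubated 15 min at room temperature with compounds, then reaction started with substrate at 50 nM final. Fluorescence read kinetically at 0 and 10 min; buffer-only wells served as negative control.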
PI5P4Ka inh = blocks human PI5P4K alpha kinase activity; AID 652105; 330,000 tested, 1.2% active; max response, %; PI5P4Kalpha enzyme, ADP-Glo luminescence, 60 min; stronger effect = lower value; active = max response of -50% or lower; inconclusive = between -30% and -50%; inactive = -30% or higher; note: value at the top dose of about 77 µM; % is set by controls: 0 for no effect and ±100 for the full control effect
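Single end-point luminescence (ADP-Glo) quantified ADP from PI5P4Kalpha turnover; ATP 5 microM final, 1 h at RT, 0.1% CHAPS and 0.28 mM EGTA in HEPES pH 7.4.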
PI4K2A inh = PI4K2A (human) kinase inhibition | activity change, negative = inhibition, % at 76.9 µM | 420,000 tested, 0.13% active | purified PI4K2A, ADP-Glo luminescence, 1 h; stronger effect = lower value | Q9BTU6 | AID 1346378; in the data active = activity change below about -50%; inconclusive = mostly about -30% to -49%;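 note: -100% = wells without enzyme as full effect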
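In this quantitative HTS, ADP production by PI4K2A was quantified luminescently after 1 h at ambient temperature; 100 microM adenosine served as plate-quality control.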
POLI inh = DNA polymerase iota (human) inhibition; Pol iota fluorescent replication assay, 10 min; AID 588590; 390,000 tested, 1% active; Potency, µM (titrated, usually from 115 µM), without a hit: at the highest dose activity, negative = inhibition, hits mostly inhibitors; note: potency is the fitted concentration of half-maximal effect
Target sequence (Q9UNA4 whole entry, looked up): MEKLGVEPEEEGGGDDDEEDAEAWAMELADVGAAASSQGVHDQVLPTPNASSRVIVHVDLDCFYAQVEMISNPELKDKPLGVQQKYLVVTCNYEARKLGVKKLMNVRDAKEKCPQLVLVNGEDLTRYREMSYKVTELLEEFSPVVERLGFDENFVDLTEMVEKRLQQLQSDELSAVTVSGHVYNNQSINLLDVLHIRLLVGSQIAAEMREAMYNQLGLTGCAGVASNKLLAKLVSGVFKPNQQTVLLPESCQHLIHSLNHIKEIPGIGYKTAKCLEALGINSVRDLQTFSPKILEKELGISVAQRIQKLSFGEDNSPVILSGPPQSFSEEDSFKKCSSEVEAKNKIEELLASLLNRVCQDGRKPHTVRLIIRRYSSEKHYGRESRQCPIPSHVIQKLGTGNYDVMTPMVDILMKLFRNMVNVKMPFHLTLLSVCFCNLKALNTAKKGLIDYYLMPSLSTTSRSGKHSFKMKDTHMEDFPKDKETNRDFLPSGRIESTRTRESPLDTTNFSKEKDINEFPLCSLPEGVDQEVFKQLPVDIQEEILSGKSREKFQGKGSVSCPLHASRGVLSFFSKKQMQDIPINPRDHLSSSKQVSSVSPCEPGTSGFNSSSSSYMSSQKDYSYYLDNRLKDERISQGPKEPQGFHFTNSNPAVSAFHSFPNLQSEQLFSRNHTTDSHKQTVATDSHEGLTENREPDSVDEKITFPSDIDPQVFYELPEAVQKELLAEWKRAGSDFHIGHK
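Fluorescent replication assay read twice, at 0 min and 10 min after adding 50 nM (final) substrate. Enzyme (10 nM) and compounds were first incubated 15 min at room temperature; enzyme-free buffer wells were negative controls.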
POLH inh = DNA polymerase eta (human) inhibition. Q9Y253. recombinant Pol eta, fluorescent DNA replication assay. Potency, µM (titrated, usually from 114 µM), inactives show at the highest dose activity change, negative = inhibition, hits mostly inhibitors. 390,000 tested, 1.2% active; note: potency is the fitted concentration of half-maximal effect; % is set by controls: 0 for no effect and ±100 for the full control effect
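Pol eta at 10 nM preincubated with compounds 15 min at room temperature; reaction started with fluorescent substrate (50 nM final) and read kinetically at 0 and 10 min.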
Starred values were filed as active, the others as inactive; ! = repeats disagree; [ ] = dose if it differs, or a comment. Unless noted, calls come from the whole dose curve; as a rule, active = well fitted inhibition curve with a large enough effect; inconclusive = small, poorly fitted or top-dose-only effect, or another doubt; inactive = no such curve, though single readings can be large or run the other way.

For NC(=O)c1c(NC(=O)CN2C(=O)NC(Cc3ccccc3)C2=O)sc2c1CCC2 (stereo not drawn) the results were Pol beta inh inconclusive, POLK inh inconclusive, PI5P4Ka inh inconclusive, PI4K2A inh 0.8, POLI inh 44.7µM* and POLH inh inconclusive.
Screening CCOC(=O)COc1ccc2nsnc2c1Cl returned Pol beta inh 1.0%, POLK inh -27.6%, PI5P4Ka inh -0.9, PI4K2A inh -5.0, POLI inh 5.8% and POLH inh -18.5%.
For O=Nc1[nH]c(=O)c(/C=C(\O)c2ccccc2)nc1NO the results were Pol beta inh inconclusive, POLK inh -16.7%, PI5P4Ka inh inconclusive, PI4K2A inh 4.3, POLI inh 3.98µM* and POLH inh inconclusive.
`Cc1ccc(C(=O)NCCc2csc(-c3cccc(F)c3)n2)cc1C` gave Pol beta inh -23.9%, POLK inh -20.2%[60.1 µM], PI4K2A inh 5.5, POLI inh 9.5% and POLH inh -21.7%.
COc1ccc(Cl)cc1NC(=O)C1CCN(c2ncnc3c2nc2n3CCCCC2)CC1 was read as Pol beta inh -1.2%, POLK inh -8.3%, PI4K2A inh -5.5, POLI inh -16.1% and POLH inh 0.8%.
For O=C(O)CCc1ccc(-c2ccc(Cl)cc2)n1CC(=O)O the results were Pol beta inh inconclusive, POLK inh -9.1%, PI4K2A inh 0.5, POLI inh inconclusive and POLH inh 50.1µM*.
CC(=O)c1c(CC(=O)O)[nH]n(-c2nc3ccccc3s2)c1=O was read as Pol beta inh 31.6µM*, POLK inh inconclusive, PI4K2A inh inconclusive, POLI inh inconclusive and POLH inh 50.1µM*.
`O=C(Cc1cccs1)N(c1ccccc1)C1C=CS(=O)(=O)C1` (stereo not drawn) gave Pol beta inh inconclusive, POLK inh -11.0%, PI4K2A inh -10.2, POLI inh 56.2µM* and POLH inh -7.9%.
CC(=O)Oc1ccc2c(=O)c(/C=N/c3cc(=O)[nH]c(=S)[nH]3)coc2c1 was read as Pol beta inh -16.9%, POLK inh -21.9%, PI5P4Ka inh -90.9*, PI4K2A inh 4.7, POLI inh inconclusive and POLH inh inconclusive.
`CC(=O)Nc1nnc2n1CCS2` gave Pol beta inh 3.8%, POLK inh -7.7%[60.1 µM], PI4K2A inh 6.3, POLI inh 13.7% and POLH inh -0.4%.
Screening Cc1ccc(C)c(NC(=O)Cc2ccc(S(=O)(=O)N3CCCCC3)s2)c1 returned Pol beta inh -0.2%, POLK inh -4.6%, PI5P4Ka inh -7.5, PI4K2A inh 0.1, POLI inh 8.8% and POLH inh inconclusive.
Screening N#Cc1c(-c2cccs2)nc(SCc2ccc(Cl)cc2)[nH]c1=O returned Pol beta inh 56.2µM*, POLK inh -4.5%, PI5P4Ka inh 0.6, PI4K2A inh 0.5, POLI inh inconclusive and POLH inh 89.1µM*.
Screening CC(C)(C)n1ncc2c(=O)n(Cc3c(F)cc(Cl)cc3F)cnc21 returned POLK inh -18.8% and POLI inh 15.5%.
Screening CCn1c(O)c(/C=C/C=C/C=Nc2ccccc2)sc1=S returned Pol beta inh 1.4%, POLK inh -25.9%, PI5P4Ka inh -63.0*, PI4K2A inh -1.1, POLI inh inconclusive and POLH inh -12.4%.
Screening O=C(O)/C(=C\c1cccc([N+](=O)[O-])c1)c1ccc(S(=O)(=O)N2CCCCC2)s1 returned Pol beta inh 25.1µM*, POLK inh -34.5%, PI5P4Ka inh -14.2, PI4K2A inh -7.2, POLI inh inconclusive and POLH inh inconclusive.
For COc1ccc(NC(=O)c2nnn(CC(=O)Nc3c(C)cc(C)cc3C)c2N)cc1OC the results were Pol beta inh 14.2%, POLK inh 0.9%, PI4K2A inh 0.6, POLI inh 33.8% and POLH inh -1.9%.
For CCC(=O)OCOc1ccc(/C=C2/CCC(CN(C)C)C2=O)cc1 (stereo not drawn) the results were POLK inh -8.9%, PI5P4Ka inh -14.3, PI4K2A inh 16.2, POLI inh inconclusive and POLH inh 12.6µM*.
CCOC(=O)c1cc(-c2ccc(N3CCOCC3)cc2)nn1-c1ccccc1 was read as Pol beta inh -29.8%, POLK inh -6.4%, PI5P4Ka inh -10.2, PI4K2A inh -2.5, POLI inh 0.2% and POLH inh -11.7%.
For O=C(CSc1nnc(-c2ccncc2)n1-c1ccccc1)Nc1ccc(C(=O)O)cc1 the results were Pol beta inh 9.4%, POLK inh -10.2%, PI5P4Ka inh inconclusive, PI4K2A inh -1.6, POLI inh 7.3% and POLH inh -2.9%.
`O=C(O)CSc1ncnc2sc3c(c12)CCC3` gave Pol beta inh inconclusive, POLK inh -17.5%, PI5P4Ka inh -68.0*, PI4K2A inh -7.3, POLI inh -5.9% and POLH inh inconclusive.
`COc1cccc(/C=N/NC(=O)c2[nH]nc3c2CCc2ccccc2-3)c1` gave Pol beta inh inconclusive, POLK inh inconclusive, PI5P4Ka inh -17.9, PI4K2A inh 2.0, POLI inh 38.3% and POLH inh -16.6%.
`O=C(Nc1ccccc1C(=O)O)c1ccccc1` gave Pol beta inh 31.6µM*, POLK inh -13.1%, PI4K2A inh -3.7, POLI inh inconclusive and POLH inh -17.6%.
`CC(C)(C)n1ncc2c(=O)n(Cc3ccccc3C#N)cnc21` gave POLK inh -22.7% and POLI inh 19.8%.
`O=C(NC1CCCCC1)C(c1ccncc1)N(Cc1ccc2c(c1)OCO2)C(=O)C(F)(F)F` (stereo not drawn) gave Pol beta inh 6.5%, POLK inh 79.4µM*, PI5P4Ka inh 8.3, PI4K2A inh -7.2, POLI inh 35.5µM* and POLH inh 8.6%.
CC1=NN(c2ccc(S(=O)(=O)O)cc2Cl)C(=O)C1 was read as Pol beta inh -3.4%, POLK inh -14.4%, PI5P4Ka inh 0.8, PI4K2A inh -61.4*, POLI inh inconclusive and POLH inh inconclusive.
Screening CCOC(=O)c1ccc(S(=O)(=O)Nc2nc3cc(S(=O)(=O)NC4=NCCCCC4)ccc3s2)cc1 returned Pol beta inh 1.5%, POLK inh -2.7%, PI5P4Ka inh -53.8*, PI4K2A inh -11.6, POLI inh 14.1µM* and POLH inh -5.2%.
For COc1ccc(OC)c2c(C)ccnc12 the results were POLK inh 5.7% and POLI inh -10.3%.
`O=C(COC(=O)/C=C/c1cccc(Br)c1)NCc1ccco1` gave POLK inh -3.8%, PI5P4Ka inh 3.9, PI4K2A inh 2.3, POLI inh -1.9% and POLH inh -4.9%.
Screening CCN(CC)C(=O)CSc1nc2c(c(=O)n(C)c(=O)n2C)n1Cc1ccccc1 returned Pol beta inh -2.1%, POLK inh 6.5%, PI4K2A inh 0.8 and POLI inh inconclusive.
